# Screening data: PubChem, several laboratories
# In the library only some 3.6% were active in any assay of this set; here they are far more common.
# GDH-TPI counter: GDH-TPI coupled enzyme inhibition counter-screen | GDH-TPI coupled enzyme counterscreen, NADH absorbance | inhibition, % at 4.8 µM | actives 1.2% (n = 360,000); in the data active = inhibition above about 30%;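 also: 0% = DMSO wells and 100% = wells lacking the enzyme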
# Mtb betalactam: beta-lactam sensitization of Mtb H37Rv. inhibition, % at 25 µM. M. tuberculosis H37Rv growth with meropenem, percent inhibition. actives 0.27% (n = 330,000). AID 434955; call rule not given here;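 also: growth measured after seven days incubation then overnight dye step; 0% = bacteria only wells and 100% = bacteria with antibiotic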
# VHR inh abs: blocks human VHR1 dual specificity phosphatase; P51452; recombinant VHR phosphatase, pNPP absorbance; inhibition, % at 13.3 µM; actives 0.52% (n = 290,000); AID 1654; in the data active = inhibition above about 50%
# Target sequence (P51452 whole entry, looked up): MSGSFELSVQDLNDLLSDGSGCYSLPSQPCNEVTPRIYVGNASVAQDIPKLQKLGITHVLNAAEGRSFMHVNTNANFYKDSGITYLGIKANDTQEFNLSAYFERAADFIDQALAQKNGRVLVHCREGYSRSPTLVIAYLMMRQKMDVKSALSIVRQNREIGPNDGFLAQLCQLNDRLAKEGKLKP
# FBA Mtb inh: Mtb fructose-bisphosphate aldolase inhibition | P9WQA3 | purified M. tuberculosis FBA, fluorescence read-out | inhibition, % at 1 µM | actives 2.3% (n = 360,000); in the data active = inhibition above about 27%;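 also: 0% = vehicle and 100% = reference inhibitor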
# Target sequence (P9WQA3 whole entry, looked up): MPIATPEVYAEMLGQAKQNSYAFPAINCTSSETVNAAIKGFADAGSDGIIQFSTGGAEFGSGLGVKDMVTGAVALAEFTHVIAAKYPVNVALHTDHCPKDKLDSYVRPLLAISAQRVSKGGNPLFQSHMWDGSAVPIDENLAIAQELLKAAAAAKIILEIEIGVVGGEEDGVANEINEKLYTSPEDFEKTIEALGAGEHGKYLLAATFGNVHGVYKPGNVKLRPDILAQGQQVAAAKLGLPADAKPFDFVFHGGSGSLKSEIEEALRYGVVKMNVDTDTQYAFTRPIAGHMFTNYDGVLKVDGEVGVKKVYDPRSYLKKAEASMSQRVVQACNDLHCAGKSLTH
# Mtb hypoxia inh: Mtb hypoxia fluorescent reporter inhibition. M. tuberculosis hypoxia-regulated fluorescent reporter, fluorescence. fluorescence inhibition, % (concentration not given with the values). actives 0.1% (n = 300,000). AID 1159583; in the data active = fluorescence inhibition mostly above about 23%, no sharp cut-off; inactive = mostly below about 17%
# Starred values were filed as active, the others as inactive; ? = inconclusive; . = not tested or not shown; + = active, no number.
SMILES,GDH-TPI counter,Mtb betalactam,VHR inh abs,FBA Mtb inh,Mtb hypoxia inh
Cc1cc(C(=O)NCc2ccc(S(N)(=O)=O)cc2)cs1,-10,0,7,0,3
C=CCn1c(=O)/c(=C\c2ccsc2)s/c1=C(/C#N)C(=O)NCCN1CCOCC1,8,2,-7,1,.
CNc1cc(-c2cnn(CC(C)C)c2)ncn1,3,.,.,8,.
S=c1[nH]nc(-c2cc(-c3ccccc3)n[nH]2)n1N=Cc1ccccc1,.,.,.,.,1
O=C(O)CCC(=NNC(=O)CNC(=O)C(c1ccccc1)c1ccccc1)c1ccccc1,.,.,.,.,4
Cc1ccc2cc(CN(Cc3ccco3)S(=O)(=O)c3c(C)ccc4nsnc34)c(=O)[nH]c2c1,32*,6,-12,1,3
Cc1cccc(N2CCN(C(=O)c3cc(COc4ccc(F)c(F)c4)on3)CC2)n1,3,87,51*,0,15
O=C(/C=C/c1ccc2c(c1)OCO2)Nc1nc(-c2ccccc2)cs1,46*,-12,24,3,.
O=C1OCC/C1=C\c1ccc2c(c1)OCO2,26,-6,52*,6,1
Br/C(C=NN1CCN(c2ccccc2)CC1)=C\c1ccccc1,.,.,.,.,-7
COC(=O)[C@]1(C)CC1C(NP(=O)(c1ccccc1)c1ccccc1)c1ccccc1 (some centres not stated),.,.,.,.,-1
COc1ccc(N2C(=O)N3C(c4ccc(Cl)cc4)C4C(=O)N(C5CCCCC5)C(=O)C4[C@]3(Cc3ccc(Cl)cc3)C2=O)cc1 (some centres not stated),.,.,.,.,-2
CSc1nc(NCC(C)O)c2c3c(sc2n1)CN(C)CC3 (configuration not stated),8,-7,3,113*,.
Cc1ccc(NC(=O)C2CCCN(S(=O)(=O)c3c(C)noc3/C=C/N(C)C)C2)cc1F (configuration not stated),40*,7,4,0,9
Cc1cc(C)nc(NC(=O)/C=C/c2ccc3c(c2)OCO3)c1,40*,4,9,13,.
C=CC(=O)N1CC=CC(c2ccc(OC)cc2)N(Cc2ccc(F)cc2)C(=O)C1 (configuration not stated),.,.,.,.,-1
Cc1[nH]n(-c2ccccc2)c(=O)c1C=Nc1cccc(F)c1,32*,7,5,-1,14
NC(=O)[C@@H]1CCCNc2c(I)cc([N+](=O)[O-])cc2C(=O)N[C@@H](CCC(=O)O)C(=O)N[C@@H](CO)C(=O)N1,35*,-4,-11,0,.
CC(C)(C)NC(=O)C(c1ccncc1)N(Cc1cccs1)C(=O)Cn1nnc(-c2ccc(F)cc2)n1 (configuration not stated),2,8,53*,3,.
O=C(Nc1ccc2nc(-c3ccc(Br)o3)[nH]c2c1)c1ccco1,40*,-8,30,1,.
CC1(C)Cc2c(c(-c3ccco3)nc3sc4c(NCC5CCCO5)ncnc4c23)CO1 (configuration not stated),26,18,15,14,4
O=C(O)c1ccc2cc[nH]c2c1,-11,5,54*,16,11
CC(Cn1cnc([N+](=O)[O-])n1)=NNC(=O)c1cccnc1,.,.,.,.,6
CCC1(c2ccccc2)NC(=O)N(CC(=O)Nc2ccc3c(C)cc(=O)oc3c2)C1=O (configuration not stated),21,-3,.,198*,3
N#C/C(=C\c1ccc(OCC(N)=O)cc1)C(=O)NC1CC1,45*,-7,14,-4,13
SMILES,GDH-TPI counter,Mtb betalactam,VHR inh abs,FBA Mtb inh,Mtb hypoxia inh
COC(CC=CC(O)C(C)OCc1ccccc1)OC (configuration not stated),.,.,.,.,9
COc1ccc(CC(=O)N/N=C/c2ccc(-c3cccc(C(=O)O)c3)o2)cc1OC,75*,-2,8,5,.
CC(=O)Nc1ccc2nc(-c3cccs3)[nH]c2c1,44*,-6,11,+,5
COc1ccc(N(C(=O)c2snc(C(N)=O)c2N)C(C(=O)NCc2ccccc2)c2ccc(O)cc2)cc1 (configuration not stated),-1,.,21,-6,14
CCOc1ccc(-c2c(C(=O)NN=Cc3ccco3)nnn2-c2nonc2N)cc1,.,.,.,.,-3
C/C(C=NNC(=O)C(O)c1ccccc1)=C\c1ccccc1 (configuration not stated),.,.,.,.,-4
Cc1ccc(N2CC(C(=O)NC3CC3)CC2=O)cc1 (configuration not stated),-6,6,53*,3,-5
CCOc1cc(/C=C2/NC(=O)N(CC(=O)Nc3cccc(C)c3)C2=O)ccc1OCC(N)=O,38*,-1,12,3,9
COc1cc2c(cc1OC)C(C)N(C(=O)c1sccc1C)CC2 (configuration not stated),8,-4,52*,4,4
O=C(CNC(=O)c1ccccc1)NCCCSc1ccccc1,-5,2,.,-3,2
CN(C)c1ccc(C(=O)N/N=C/C23CC[C@@H](O)CC2(O)CC[C@@H]2[C@@H]3CCC3(C)C(C4=CC(=O)OC4)CCC23O)cc1 (some centres not stated),45*,-6,10,1,.
COC(=O)[C@]1(C)N[C@H](c2ccc(-c3ccc(OC)cc3)cc2)[C@@H]2C(=O)N(C)C(=O)[C@@H]21,13,-3,.,16,.
Cc1ccc(NC(=O)C(=O)NCc2ccc(/C=C(/C#N)C(=O)NCc3cccnc3)o2)cc1C,34*,-2,32,0,13
O=C(NN=Cc1ccc(Br)cc1)c1cc[n+](Cc2ccccc2)cc1,.,.,.,.,-2
COc1ccc(-c2c(-c3cc(OC)cc(OC)c3)n(C)c3ccc(-c4cccc5[nH]ccc45)cc23)cc1,28,3,.,121*,14
Cc1cc2ccccn2c1C(=O)c1ccc(N/N=C/c2ccc(C(=O)O)cc2)c([N+](=O)[O-])c1,24,.,83*,5,.
CCCNC(=O)C(=O)NN=Cc1ccc(OCc2ccccc2)cc1,.,.,.,.,15
COc1ccc(-c2c3c(=O)n(C)c(=O)n(C)c3cn2-c2ccccc2)cc1,8,-9,12,4,.
CN(N=Cc1cccnc1)c1cnn(-c2ccc(F)c(Cl)c2)c(=O)c1Cl,.,.,.,.,10
N#C/C(=C/c1ccc(Br)o1)C(N)=S,.,-1,-8,.,.
CC(=O)Nc1ccc(/C=C/c2ccc3cccc([N+](=O)[O-])c3n2)cc1,40*,-3,17,-2,5
CCc1ccccc1NC(=O)c1cccc(NC(=O)/C=C/c2ccco2)c1,44*,1,18,0,.
CCCCCCCCCCCCCCCC[n+]1ccccc1,4,.,.,0,14
Cn1c2ccccc2c(=O)c2cc(C#Cc3ccccn3)ccc21,26,2,-7,186*,3
C=C1C2CCC3C(OC(C)=O)[C@@]2(CC(O)[C@@]2(O)C1CC(O)C2(C)C)C[C@@]3(C)O (some centres not stated),.,.,.,.,1
FC(F)(F)c1ccc(CN2CC3C(c4ccc(Cl)nc4)C4(c5cccnc5)CC3(C4)C2c2ccccc2)cc1 (configuration not stated),.,.,.,.,-13
